Experiments:
[1] = target: Homeodomain-interacting protein kinase 3 (Homo sapiens) (UniProt Q9H422); conditions: at 10 µM
[2] = target: T1, Serine/threonine-protein kinase haspin (Homo sapiens) (UniProt Q8TF76); conditions: at 1 µM
T1 sequence (whole entry): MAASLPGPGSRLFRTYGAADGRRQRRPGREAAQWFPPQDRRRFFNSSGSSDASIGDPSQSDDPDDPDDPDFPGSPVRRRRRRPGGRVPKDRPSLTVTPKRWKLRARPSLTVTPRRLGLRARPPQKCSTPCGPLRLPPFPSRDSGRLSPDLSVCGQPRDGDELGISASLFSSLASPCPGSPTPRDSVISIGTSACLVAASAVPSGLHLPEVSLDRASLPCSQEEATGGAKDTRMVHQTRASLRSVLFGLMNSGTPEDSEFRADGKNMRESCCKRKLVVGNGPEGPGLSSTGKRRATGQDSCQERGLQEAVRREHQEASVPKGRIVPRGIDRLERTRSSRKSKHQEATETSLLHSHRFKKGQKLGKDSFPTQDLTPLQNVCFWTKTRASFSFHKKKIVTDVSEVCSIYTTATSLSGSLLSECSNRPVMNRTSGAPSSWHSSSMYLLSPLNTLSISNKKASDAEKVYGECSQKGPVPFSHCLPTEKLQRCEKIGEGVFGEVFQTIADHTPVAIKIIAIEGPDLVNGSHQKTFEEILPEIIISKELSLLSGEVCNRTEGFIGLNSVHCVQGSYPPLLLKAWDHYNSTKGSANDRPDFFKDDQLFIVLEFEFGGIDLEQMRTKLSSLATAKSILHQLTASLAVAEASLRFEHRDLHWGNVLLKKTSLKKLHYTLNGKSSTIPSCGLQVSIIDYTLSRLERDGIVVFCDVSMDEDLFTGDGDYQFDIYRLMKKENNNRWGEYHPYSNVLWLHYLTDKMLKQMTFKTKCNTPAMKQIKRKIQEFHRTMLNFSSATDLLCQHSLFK

[3] = target: T1, Serine/threonine-protein kinase haspin (Homo sapiens); conditions: at 10 µM
[4] = target: Tyrosine-protein kinase HCK (Homo sapiens) (UniProt P08631); conditions: at 1 µM
[5] = target: Tyrosine-protein kinase HCK (Homo sapiens) (UniProt P08631); conditions: at 10 µM
[6] = target: Tyrosine-protein kinase HCK (Homo sapiens) (UniProt P08631); conditions: at 1 µM; remark: listed apart in the source
[7] = target: Tyrosine-protein kinase HCK (Homo sapiens) (UniProt P08631); conditions: at 10 µM; remark: listed apart in the source
[8] = target: Insulin-like growth factor 1 receptor (Homo sapiens) (UniProt P08069); conditions: at 1 µM
[9] = target: Insulin-like growth factor 1 receptor (Homo sapiens) (UniProt P08069); conditions: at 10 µM
[10] = target: Protein kinase C eta type (Homo sapiens) (UniProt P24723); conditions: at 10 µM
[11] = target: Protein kinase C theta type (Homo sapiens) (UniProt Q04759); conditions: at 1 µM
[12] = target: Protein kinase C theta type (Homo sapiens) (UniProt Q04759); conditions: at 10 µM
[13] = target: T2, Serine/threonine-protein kinase D1 (Homo sapiens) (UniProt Q15139); conditions: at 1 µM
T2 sequence (whole entry): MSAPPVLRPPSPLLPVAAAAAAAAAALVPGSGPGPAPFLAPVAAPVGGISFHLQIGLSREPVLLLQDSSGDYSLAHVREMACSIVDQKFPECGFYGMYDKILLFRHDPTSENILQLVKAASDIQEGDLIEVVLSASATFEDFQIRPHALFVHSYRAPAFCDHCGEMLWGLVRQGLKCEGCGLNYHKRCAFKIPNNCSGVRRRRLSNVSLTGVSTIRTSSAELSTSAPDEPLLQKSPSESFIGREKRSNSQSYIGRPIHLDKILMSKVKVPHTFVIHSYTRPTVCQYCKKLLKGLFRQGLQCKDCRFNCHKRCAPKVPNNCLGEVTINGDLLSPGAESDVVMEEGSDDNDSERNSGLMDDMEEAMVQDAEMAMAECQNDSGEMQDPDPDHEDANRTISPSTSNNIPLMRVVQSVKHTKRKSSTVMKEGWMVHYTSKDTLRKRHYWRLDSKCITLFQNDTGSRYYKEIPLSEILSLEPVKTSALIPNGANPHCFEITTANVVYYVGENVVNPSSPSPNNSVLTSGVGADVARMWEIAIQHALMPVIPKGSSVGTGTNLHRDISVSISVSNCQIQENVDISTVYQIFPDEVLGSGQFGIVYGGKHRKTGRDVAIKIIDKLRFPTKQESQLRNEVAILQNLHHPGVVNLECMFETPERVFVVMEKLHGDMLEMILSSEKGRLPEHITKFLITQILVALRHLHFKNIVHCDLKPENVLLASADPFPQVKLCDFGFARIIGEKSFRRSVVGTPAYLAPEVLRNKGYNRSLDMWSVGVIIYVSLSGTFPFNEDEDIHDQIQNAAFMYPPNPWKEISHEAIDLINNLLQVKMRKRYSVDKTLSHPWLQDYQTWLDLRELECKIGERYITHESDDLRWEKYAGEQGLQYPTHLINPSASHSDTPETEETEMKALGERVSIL

[14] = target: T2, Serine/threonine-protein kinase D1 (Homo sapiens); conditions: at 10 µM
[15] = target: T3, Protein kinase C iota type (Homo sapiens) (UniProt P41743); conditions: at 1 µM
T3 sequence (whole entry): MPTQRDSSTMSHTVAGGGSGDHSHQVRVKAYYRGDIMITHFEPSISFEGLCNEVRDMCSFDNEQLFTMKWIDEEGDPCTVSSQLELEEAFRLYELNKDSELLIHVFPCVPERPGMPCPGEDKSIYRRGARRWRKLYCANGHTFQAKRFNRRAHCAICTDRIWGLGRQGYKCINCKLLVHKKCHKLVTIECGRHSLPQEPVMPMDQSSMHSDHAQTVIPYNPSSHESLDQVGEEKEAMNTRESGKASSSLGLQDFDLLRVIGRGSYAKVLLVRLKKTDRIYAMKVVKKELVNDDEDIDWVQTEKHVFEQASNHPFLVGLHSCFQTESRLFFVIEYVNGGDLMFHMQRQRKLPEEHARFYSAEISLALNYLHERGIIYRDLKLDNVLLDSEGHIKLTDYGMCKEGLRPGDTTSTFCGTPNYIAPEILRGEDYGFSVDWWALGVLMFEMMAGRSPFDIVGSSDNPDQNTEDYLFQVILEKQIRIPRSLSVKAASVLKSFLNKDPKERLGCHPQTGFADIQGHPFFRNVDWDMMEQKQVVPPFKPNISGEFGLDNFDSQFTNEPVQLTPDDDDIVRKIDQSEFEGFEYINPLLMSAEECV

[16] = target: T3, Protein kinase C iota type (Homo sapiens); conditions: at 10 µM
[17] = target: T4, Protein kinase C zeta type (Homo sapiens) (UniProt Q05513); conditions: at 10 µM
T4 sequence (whole entry): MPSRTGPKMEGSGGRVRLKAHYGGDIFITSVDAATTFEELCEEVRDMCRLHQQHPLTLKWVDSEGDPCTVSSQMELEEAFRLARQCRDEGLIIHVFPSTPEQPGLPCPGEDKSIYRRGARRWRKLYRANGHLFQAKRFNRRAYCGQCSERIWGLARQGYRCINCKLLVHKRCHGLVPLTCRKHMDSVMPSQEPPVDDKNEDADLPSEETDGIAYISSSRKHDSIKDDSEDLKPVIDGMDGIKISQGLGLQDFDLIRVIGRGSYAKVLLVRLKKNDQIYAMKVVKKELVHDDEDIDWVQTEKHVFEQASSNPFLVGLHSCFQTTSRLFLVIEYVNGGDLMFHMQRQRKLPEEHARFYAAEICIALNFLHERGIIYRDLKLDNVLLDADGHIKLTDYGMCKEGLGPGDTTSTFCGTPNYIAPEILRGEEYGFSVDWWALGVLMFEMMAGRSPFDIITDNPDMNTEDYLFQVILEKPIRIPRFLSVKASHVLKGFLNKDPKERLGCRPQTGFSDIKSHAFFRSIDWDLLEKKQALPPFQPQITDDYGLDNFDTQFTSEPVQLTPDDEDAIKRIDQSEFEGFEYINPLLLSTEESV

[18] = target: T5, Serine/threonine-protein kinase D2 (Homo sapiens) (UniProt Q9BZL6); conditions: at 10 µM
T5 sequence (whole entry): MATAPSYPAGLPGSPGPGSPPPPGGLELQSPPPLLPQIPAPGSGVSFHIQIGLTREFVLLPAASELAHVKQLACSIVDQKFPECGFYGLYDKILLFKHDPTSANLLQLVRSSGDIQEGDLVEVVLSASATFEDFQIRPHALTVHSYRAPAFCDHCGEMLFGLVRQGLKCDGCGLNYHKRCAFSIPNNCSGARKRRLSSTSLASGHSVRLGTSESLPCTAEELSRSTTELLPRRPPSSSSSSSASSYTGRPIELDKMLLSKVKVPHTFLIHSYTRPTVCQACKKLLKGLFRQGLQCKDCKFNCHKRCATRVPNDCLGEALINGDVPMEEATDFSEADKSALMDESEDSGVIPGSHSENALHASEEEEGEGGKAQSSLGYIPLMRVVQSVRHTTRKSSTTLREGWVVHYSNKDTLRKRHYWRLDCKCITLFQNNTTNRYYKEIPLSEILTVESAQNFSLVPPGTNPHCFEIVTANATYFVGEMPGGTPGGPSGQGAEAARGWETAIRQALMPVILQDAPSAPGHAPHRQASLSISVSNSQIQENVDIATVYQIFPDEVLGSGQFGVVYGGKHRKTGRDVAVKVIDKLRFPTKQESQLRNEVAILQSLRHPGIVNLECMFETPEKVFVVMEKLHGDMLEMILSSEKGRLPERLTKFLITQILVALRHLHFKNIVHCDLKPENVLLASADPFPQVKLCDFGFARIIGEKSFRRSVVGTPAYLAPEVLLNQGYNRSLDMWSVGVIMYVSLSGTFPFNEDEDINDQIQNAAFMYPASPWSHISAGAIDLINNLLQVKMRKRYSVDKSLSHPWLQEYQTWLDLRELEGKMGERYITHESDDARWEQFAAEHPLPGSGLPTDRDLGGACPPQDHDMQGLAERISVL

[19] = target: Protein kinase C eta type (Homo sapiens) (UniProt P24723); conditions: at 1 µM
[20] = target: T5, Serine/threonine-protein kinase D2 (Homo sapiens); conditions: at 1 µM

Sequence of Protein kinase C theta type (Homo sapiens) (Q04759 whole entry, looked up): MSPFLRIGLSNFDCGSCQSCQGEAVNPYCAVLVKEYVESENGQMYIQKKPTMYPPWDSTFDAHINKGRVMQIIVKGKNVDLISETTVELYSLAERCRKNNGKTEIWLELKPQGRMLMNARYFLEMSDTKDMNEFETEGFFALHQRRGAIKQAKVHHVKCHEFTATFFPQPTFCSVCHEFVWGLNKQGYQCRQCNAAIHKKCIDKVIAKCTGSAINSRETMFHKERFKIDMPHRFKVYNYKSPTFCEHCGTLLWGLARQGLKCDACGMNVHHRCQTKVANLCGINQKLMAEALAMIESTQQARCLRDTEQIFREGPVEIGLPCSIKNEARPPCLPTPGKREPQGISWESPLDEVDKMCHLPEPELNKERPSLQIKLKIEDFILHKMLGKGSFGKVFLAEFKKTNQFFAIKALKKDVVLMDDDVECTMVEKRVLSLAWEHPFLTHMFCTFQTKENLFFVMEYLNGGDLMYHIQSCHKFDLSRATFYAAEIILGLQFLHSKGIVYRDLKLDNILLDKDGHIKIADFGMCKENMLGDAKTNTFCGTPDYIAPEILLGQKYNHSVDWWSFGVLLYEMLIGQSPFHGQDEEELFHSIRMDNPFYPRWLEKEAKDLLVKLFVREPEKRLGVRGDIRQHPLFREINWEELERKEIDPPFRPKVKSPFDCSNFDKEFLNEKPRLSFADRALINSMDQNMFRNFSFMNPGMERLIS
Sequence of Homeodomain-interacting protein kinase 3 (Homo sapiens) (Q9H422 whole entry, looked up): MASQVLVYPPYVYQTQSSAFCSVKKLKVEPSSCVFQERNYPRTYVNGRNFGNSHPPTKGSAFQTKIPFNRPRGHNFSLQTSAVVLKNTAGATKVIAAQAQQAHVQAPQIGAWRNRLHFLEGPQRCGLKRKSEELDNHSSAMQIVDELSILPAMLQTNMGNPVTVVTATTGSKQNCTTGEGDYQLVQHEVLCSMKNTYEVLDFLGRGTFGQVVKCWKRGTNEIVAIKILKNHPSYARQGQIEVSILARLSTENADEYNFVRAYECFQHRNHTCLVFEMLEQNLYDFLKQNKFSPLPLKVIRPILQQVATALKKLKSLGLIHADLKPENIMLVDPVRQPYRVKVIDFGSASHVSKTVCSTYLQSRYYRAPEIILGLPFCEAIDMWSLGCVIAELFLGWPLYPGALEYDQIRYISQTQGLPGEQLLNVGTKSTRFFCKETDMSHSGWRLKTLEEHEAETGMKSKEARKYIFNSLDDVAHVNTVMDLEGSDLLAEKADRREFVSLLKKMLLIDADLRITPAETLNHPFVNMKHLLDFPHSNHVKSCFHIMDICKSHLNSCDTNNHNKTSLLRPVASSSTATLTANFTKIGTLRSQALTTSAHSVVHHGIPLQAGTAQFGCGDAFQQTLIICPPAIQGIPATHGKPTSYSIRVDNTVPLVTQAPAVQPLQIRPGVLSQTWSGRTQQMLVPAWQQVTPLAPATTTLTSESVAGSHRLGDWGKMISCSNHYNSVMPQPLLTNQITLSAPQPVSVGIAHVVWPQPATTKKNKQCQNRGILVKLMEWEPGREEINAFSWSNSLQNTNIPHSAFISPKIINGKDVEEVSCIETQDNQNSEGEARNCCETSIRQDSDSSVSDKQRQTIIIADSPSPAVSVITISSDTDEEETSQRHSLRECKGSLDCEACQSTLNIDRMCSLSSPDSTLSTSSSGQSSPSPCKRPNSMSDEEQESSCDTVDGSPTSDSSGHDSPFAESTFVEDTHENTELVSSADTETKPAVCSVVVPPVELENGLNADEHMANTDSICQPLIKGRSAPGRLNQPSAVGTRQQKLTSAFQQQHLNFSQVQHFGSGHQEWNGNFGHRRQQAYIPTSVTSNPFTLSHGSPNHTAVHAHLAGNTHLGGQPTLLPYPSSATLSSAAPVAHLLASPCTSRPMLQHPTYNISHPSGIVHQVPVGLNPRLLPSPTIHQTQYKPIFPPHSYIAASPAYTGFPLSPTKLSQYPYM
Sequence of Protein kinase C eta type (Homo sapiens) (P24723 whole entry): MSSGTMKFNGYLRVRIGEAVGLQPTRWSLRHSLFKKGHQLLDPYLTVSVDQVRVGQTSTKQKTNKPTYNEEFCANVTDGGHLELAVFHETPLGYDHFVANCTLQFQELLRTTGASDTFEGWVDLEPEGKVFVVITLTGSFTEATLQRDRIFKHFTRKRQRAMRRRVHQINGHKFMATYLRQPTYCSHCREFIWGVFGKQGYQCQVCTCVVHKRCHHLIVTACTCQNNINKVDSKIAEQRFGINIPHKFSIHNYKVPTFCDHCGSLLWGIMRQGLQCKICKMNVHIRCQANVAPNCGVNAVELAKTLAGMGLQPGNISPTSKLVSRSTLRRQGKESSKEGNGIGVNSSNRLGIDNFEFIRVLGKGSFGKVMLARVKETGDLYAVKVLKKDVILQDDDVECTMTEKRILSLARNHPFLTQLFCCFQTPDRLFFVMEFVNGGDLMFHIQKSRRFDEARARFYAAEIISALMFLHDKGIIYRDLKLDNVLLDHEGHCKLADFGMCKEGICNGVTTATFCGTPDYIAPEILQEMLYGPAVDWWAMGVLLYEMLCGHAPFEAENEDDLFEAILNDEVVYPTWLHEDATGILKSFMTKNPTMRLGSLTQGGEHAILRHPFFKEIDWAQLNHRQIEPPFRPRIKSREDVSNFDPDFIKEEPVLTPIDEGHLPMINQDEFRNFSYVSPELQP
Sequence of Insulin-like growth factor 1 receptor (Homo sapiens) (P08069 31-736 limits assumed): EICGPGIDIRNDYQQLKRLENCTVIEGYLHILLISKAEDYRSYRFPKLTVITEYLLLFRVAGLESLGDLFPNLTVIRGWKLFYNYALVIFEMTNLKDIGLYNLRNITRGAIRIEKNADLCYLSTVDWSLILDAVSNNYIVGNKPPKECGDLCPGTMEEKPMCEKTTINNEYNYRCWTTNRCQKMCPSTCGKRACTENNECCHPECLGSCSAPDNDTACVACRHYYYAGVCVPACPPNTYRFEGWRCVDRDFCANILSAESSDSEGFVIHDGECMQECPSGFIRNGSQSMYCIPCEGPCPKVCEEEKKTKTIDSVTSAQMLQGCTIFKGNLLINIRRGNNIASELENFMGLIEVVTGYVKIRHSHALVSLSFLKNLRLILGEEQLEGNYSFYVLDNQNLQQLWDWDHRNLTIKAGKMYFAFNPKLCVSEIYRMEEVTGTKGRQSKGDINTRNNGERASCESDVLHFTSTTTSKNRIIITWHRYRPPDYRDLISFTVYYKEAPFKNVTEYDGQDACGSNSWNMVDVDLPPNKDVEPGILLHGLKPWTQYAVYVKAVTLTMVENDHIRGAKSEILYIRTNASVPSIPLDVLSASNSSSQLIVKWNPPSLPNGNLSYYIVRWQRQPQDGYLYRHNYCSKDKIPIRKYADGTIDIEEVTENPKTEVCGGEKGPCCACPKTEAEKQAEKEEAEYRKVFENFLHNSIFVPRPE
Sequence of Insulin-like growth factor 1 receptor (Homo sapiens) (P08069 741-1367 limits assumed): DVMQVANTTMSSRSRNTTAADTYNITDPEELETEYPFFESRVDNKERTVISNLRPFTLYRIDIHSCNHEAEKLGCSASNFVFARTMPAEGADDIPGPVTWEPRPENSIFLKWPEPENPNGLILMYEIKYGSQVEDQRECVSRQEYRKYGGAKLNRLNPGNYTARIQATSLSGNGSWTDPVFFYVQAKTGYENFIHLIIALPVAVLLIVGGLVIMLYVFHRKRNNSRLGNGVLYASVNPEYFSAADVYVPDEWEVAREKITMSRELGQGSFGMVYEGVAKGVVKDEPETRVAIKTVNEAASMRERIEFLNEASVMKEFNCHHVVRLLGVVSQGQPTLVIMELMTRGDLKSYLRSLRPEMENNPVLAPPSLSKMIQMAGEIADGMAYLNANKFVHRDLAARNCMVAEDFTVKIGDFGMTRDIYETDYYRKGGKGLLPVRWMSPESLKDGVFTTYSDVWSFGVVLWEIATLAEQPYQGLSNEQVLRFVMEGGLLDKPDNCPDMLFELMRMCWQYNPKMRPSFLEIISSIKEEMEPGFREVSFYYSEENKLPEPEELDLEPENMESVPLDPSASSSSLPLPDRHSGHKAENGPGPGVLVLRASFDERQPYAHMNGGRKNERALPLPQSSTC
Sequence of Tyrosine-protein kinase HCK (Homo sapiens) (P08631 2-526 limits assumed): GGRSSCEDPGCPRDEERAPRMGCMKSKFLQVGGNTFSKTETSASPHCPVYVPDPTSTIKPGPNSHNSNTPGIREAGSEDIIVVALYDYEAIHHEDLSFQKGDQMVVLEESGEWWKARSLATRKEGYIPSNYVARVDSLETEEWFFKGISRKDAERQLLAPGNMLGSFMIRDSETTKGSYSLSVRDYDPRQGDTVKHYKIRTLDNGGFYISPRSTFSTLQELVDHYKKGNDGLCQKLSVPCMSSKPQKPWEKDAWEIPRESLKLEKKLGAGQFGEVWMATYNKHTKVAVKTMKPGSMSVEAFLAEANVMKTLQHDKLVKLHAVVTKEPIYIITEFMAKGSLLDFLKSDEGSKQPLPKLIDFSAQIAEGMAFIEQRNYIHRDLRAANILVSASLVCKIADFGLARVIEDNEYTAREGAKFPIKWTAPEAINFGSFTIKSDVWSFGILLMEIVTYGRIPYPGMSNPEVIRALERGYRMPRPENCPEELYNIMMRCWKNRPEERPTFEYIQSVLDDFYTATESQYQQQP

Row | SMILES | residual activity [1] [%] | residual activity [2] [%] | residual activity [3] [%] | residual activity [4] [%] | residual activity [5] [%] | residual activity [6] [%] | residual activity [7] [%] | residual activity [8] [%] | residual activity [9] [%] | residual activity [10] [%] | residual activity [11] [%] | residual activity [12] [%] | residual activity [13] [%] | residual activity [14] [%] | residual activity [15] | residual activity [16] [%] | residual activity [17] [%] | residual activity [18] [%] | residual activity [19] [%] | residual activity [20] [%]
1 | O=C(c1cc2cc(O)ccc2[nH]1)c1cc2cc(O)ccc2[nH]1 | 25 | 39 | 7 | 23 | 5 | 8 | 3 | 65 | 63 | 77 | 83 | 67 | 80 | 23 | – | – | – | – | – | –
2 | CC(C)N(CCC(=O)c1ccc2ccccc2c1)Cc1ccccc1 | 100 | 81 | 66 | 79 | 64 | – | – | – | – | 76 | – | – | 74 | 84 | 77% (inactive) | 72 | – | – | – | –
3 | CCCCc1c(-c2ccc(OC)cc2)[nH]c2nccnc12 | 110 | 77 | 27 | 60 | 24 | 75 | 81 | 109 | 136 | – | 90 | 83 | 121 | 84 | 112% (inactive) | – | 103 | – | – | –
4 | CCN1/C(=C/C(C)=O)Sc2ccc(OC)cc21 | 75 | 17 | 4 | 76 | 71 | – | – | 70 | – | – | – | – | 59 | 18 | – | – | – | 70 | – | –
5 | O=C1NC(=O)c2c1c1c3ccccc3[nH]c1n1cncc21 | 42 | 8 | 18 | 54 | 39 | 38 | 35 | 9 | 14 | 81 | 71 | – | 41 | 25 | 102% (inactive) | 52 | – | 42 | 85 | 90
6 | O=C(CCCc1ccc(-c2ccccc2F)cc1)Nc1ccc(O)cc1 | 98 | – | 98 | 96 | 62 | 106 | 89 | 104 | 100 | – | 100 | 105 | – | – | – | – | – | 98 | – | 110
7 | CC(C)(C)c1nc2c3ccc(F)cc3c3c(=O)[nH]ccc3c2[nH]1 | 45 | 74 | 34 | 49 | 31 | 68 | 60 | 119 | – | – | – | – | 8 | 16 | – | – | – | 22 | – | 40
8 | COc1ccc(Cl)cc1NC(=O)Nc1cc(C)nc2ccccc12 | 98 | – | – | 93 | 53 | 100 | 98 | 147 | – | – | 89 | 92 | 95 | 87 | 88% (inactive) | 86 | – | – | – | –
9 | O=C1NC(=O)C(c2cn(CCCO)c3ncccc23)=C1c1cnccn1 | – | 69 | 55 | 66 | 48 | 95 | 96 | 138 | 124 | 87 | 97 | 77 | – | – | – | – | – | – | – | –
